Experimental data from PubChem BioAssay AID651658 (Broad Institute, 2012).
About 5,100 (1.5%) of roughly 340,000 compounds were called active. For the sample, actives were picked, then their nearest neighbours and some compounds at random. Unmarked numbers belong to inactive results.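 The calls were made as follows: active = mean Tm shift, scaled 0 neutral to 100 positive control, at about 1.3% or above, every replicate too (limit read from the data); inconclusive = no clear call, values can overlap the other calls; inactive = the rest.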

Each compound was assayed against Fibroblast growth factor 22 (Homo sapiens) (UniProt Q9HCT0) (assay: FGF22 ligand-induced thermal stabilization – biophysical, thermal shift, single point, FGF22 synaptogenesis inhibitor project, primary screen (AID 651658)). Settings: recombinant FGF22 thermal shift, SYPRO orange fluorescence; at 9.99 µM; hits give high values; percent of sucrose octasulfate shift, DMSO zero.
Chain of Fibroblast growth factor 22 (Homo sapiens) (Q9HCT0 whole entry, looked up): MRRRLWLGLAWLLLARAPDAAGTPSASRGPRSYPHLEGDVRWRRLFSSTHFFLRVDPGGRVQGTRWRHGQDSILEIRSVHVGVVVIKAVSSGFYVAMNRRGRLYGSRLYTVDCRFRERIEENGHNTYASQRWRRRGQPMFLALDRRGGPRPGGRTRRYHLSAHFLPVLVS
`CCS(=O)(=O)N[C@@H]1CC[C@@H](CC(=O)NCC2CC2)O[C@H]1CO` was tested, and the activity (Tm shift, normalised) was 0.034%. `OCCC1CN(Cc2ccc(Oc3ncccn3)cc2)CCN1CCc1ccccc1` (stereo not given) gave an activity (Tm shift, normalised) of 0.032%. Compound `Cc1c(-c2ccccc2)n[nH]c1C(=O)N=Nc1c(O)[nH]c2ccccc12` has an activity (Tm shift, normalised) of 0.025%. In the case of `Clc1cc(-c2ccc(/C=N/n3cnnc3)o2)ccc1Br`, the activity (Tm shift, normalised) is reported as 43.6% (active). With `O=C(NCCc1ccccc1)c1c[nH]c2ccc(F)cc2c1=O` the activity (Tm shift, normalised) was 0.52%. `CCCNC(=O)C[C@@H]1C[C@H]2c3cc(NC(=O)Nc4ccccc4F)ccc3O[C@H]2[C@H](CO)O1` showed an activity (Tm shift, normalised) of -0.607%. With `O=C(C[C@H]1CC[C@H]2[C@@H](COC[C@H](O)CN2Cc2ccncc2)O1)NCC1CC1` the activity (Tm shift, normalised) was -0.243%. `CNC(=O)C[C@@H]1CC[C@@H]2[C@@H](COc3ccc(NC(=O)c4ccc5c(c4)OCO5)cc3C(=O)N2C)O1` gave an activity (Tm shift, normalised) of -0.015%. With `O=c1c2c3c(sc2n(CCN2CCCC2)c(=O)n1Cc1ccccc1)CCCCC3` the activity (Tm shift, normalised) was -0.07%. For `CO[C@H]1CC[C@@H]2CCOc3c(C#N)cccc3C(=O)N(C)CCCC(=O)N(C)C[C@@H]1O2`, the activity (Tm shift, normalised) was 0.064%. In the case of `Cc1cc(/C=N/NC(=O)c2cccnc2)c(C)n1CC(C)C`, the activity (Tm shift, normalised) is reported as 43% (active). `COc1cccc(NCCC(=O)c2cccc([N+](=O)[O-])c2)c1` was tested, and the activity (Tm shift, normalised) was 43.4% (active). `CCCNC(=O)C[C@@H]1CC[C@H]2[C@@H](COC[C@@H](O)CN2Cc2ccccc2F)O1` gave an activity (Tm shift, normalised) of 0.109%. Work on `C[C@@H]1CN([C@H](C)CO)C(=O)c2cc(NS(=O)(=O)c3cn(C)cn3)ccc2O[C@@H](C)CCCCO[C@@H]1CN(C)C(=O)CCC(F)(F)F` yielded an activity (Tm shift, normalised) of -0.484%. For `O=C(Cc1ccncc1)N[C@H]1CC[C@H](CCn2cc(-c3ccccc3F)nn2)O[C@@H]1CO`, the activity (Tm shift, normalised) was 0.035%. `Cc1ccn2c(-c3csc(Nc4ccc(C(=O)O)cc4)n3)c(C)nc2c1` showed an activity (Tm shift, normalised) of -0.135%. In the case of `COc1ccc(F)c(-c2nc(CN3CCC(c4ccccc4)CC3)c(C)o2)c1`, the activity (Tm shift, normalised) is reported as 0.157%. `CCC(=O)N(C)C[C@@H]1Oc2ncc(C#Cc3cccnc3)cc2C(=O)N([C@@H](C)CO)C[C@@H]1C` was tested, and the activity (Tm shift, normalised) was 0.101%. With `C[C@H]1CN([C@@H](C)CO)C(=O)c2cc(NC(=O)Cc3cn(C)c4ccccc34)ccc2O[C@@H]1CN(C)Cc1ccc(Cl)c(Cl)c1` the activity (Tm shift, normalised) was 0.161%. `Cc1ccc(NS(=O)(=O)c2ccc(C(=O)NCCCN3CCOCC3)cc2)cc1` showed an activity (Tm shift, normalised) of -0.45%. With `C[C@@H]1CN([C@@H](C)CO)C(=O)Cc2cc(NC(=O)Nc3cccc4ccccc34)ccc2O[C@H]1CN(C)CC1CCCCC1` the activity (Tm shift, normalised) was 0.094%. With `Cn1c(=O)c2cc(S(=O)(=O)NCCC(=O)Nc3ccc(F)cc3F)ccc2n(C)c1=O` the activity (Tm shift, normalised) was 43.3% (active). In the case of `COc1ccc(S(=O)(=O)N2CC[C@@H]3[C@H](CO)Nc4ccc(C#Cc5cccc(OC)c5)cc4[C@@H]32)cc1`, the activity (Tm shift, normalised) is reported as 0.013%. Work on `CCCC#Cc1cnc2c(c1)C(=O)N([C@@H](C)CO)C[C@@H](C)[C@@H](CN(C)Cc1ccccc1F)O2` yielded an activity (Tm shift, normalised) of -0.354%. In the case of `COc1ccc2c3c(n(C)c2c1)[C@@H](CO)NCC31CCN(CC2CCCC2)CC1`, the activity (Tm shift, normalised) is reported as -0.076%. `O=C(C1CC1)N1CCCCN2[C@H](C1)[C@@H](c1ccc(-c3cccc(F)c3)cc1)[C@@H]2CO` was tested, and the activity (Tm shift, normalised) was -0.119%. For `CC(Sc1nncn1C)C(=O)Nc1cc(C(F)(F)F)ccc1N1CCOCC1` (stereo not given), the activity (Tm shift, normalised) was 43% (active). For `Cc1ccc(S(=O)(=O)Nc2nc(C)cc(-n3nc(C)cc3C)n2)cc1`, the activity (Tm shift, normalised) was 0.134%. `O=C(c1ccc(F)cc1)n1cc(C(=S)N2CCOCC2)c2ccccc21` was tested, and the activity (Tm shift, normalised) was 43.1% (active). Work on `COc1cccc(C(=O)CC(=O)C(=O)Nc2ccc([N+](=O)[O-])cc2C)c1` yielded an activity (Tm shift, normalised) of -0.246%. Work on `O=C(Cc1ccccc1)N1CC2(C1)[C@H](c1ccccc1)[C@@H](CO)N2C(=O)c1cccnc1` yielded an activity (Tm shift, normalised) of -0.085%. In the case of `C[C@H]1CN([C@@H](C)CO)C(=O)c2cccc(NC(=O)Nc3ccccc3)c2O[C@H]1CN(C)S(=O)(=O)c1ccc(Cl)cc1`, the activity (Tm shift, normalised) is reported as -0.286%. In the case of `CN(C)C(=O)C[C@@H]1CC[C@H](NC(=O)NC2CCCC2)[C@H](CO)O1`, the activity (Tm shift, normalised) is reported as -0.148%. `O=C(C1CCCCC1)N1CC2(C1)[C@H](c1ccccc1)[C@@H](CO)N2CCC(F)(F)F` showed an activity (Tm shift, normalised) of -0.014%. `O=C(N[C@@H]1CC[C@@H](CC(=O)N2CCc3ccccc3C2)O[C@H]1CO)C1CCC1` showed an activity (Tm shift, normalised) of -0.096%.
